Measurements reported in PubChem BioAssay (NCATS).
Inconclusive results are not listed. Active and inactive are the calls of the source. Unless noted, the call rests on the fitted dose curve.

Key:
[1] = qHTS for Inhibitors of the Functional Ribonucleoprotein Complex (vRNP) of Lassa (LASV) Arenavirus: LASV Primary Screen - GLuc reporter signal (AID 1347082; calls by dose curve; tested in HEK293 reporter line; further: nearly all actives have a fitted effect of over 60% in size)
[2] = qHTS for Inhibitors of the Functional Ribonucleoprotein Complex (vRNP) of Lassa (LASV) Arenavirus: Viability assay - alamar blue signal for LASV Primary Screen (AID 1347083; calls by dose curve; tested in HEK293 reporter line; further: nearly all actives have a fitted effect of over 80% in size)
[3] = qHTS for Inhibitors of the Functional Ribonucleoprotein Complex (vRNP) of Lymphocytic Choriomeningitis Arenaviruses (LCMV): Viability assay - alamar blue signal for LCMV Primary Screen (AID 1347085; calls by dose curve; tested in HEK293 reporter line; further: nearly all actives have a fitted effect of over 80% in size)
[4] = target: Nucleoprotein (Lymphocytic choriomeningitis virus (strain Armstrong)) (UniProt P09992); test: qHTS for Inhibitors of the Functional Ribonucleoprotein Complex (vRNP) of Lymphocytic Choriomeningitis Arenaviruses (LCMV): LCMV Primary Screen - GLuc reporter signal (AID 1347086); further: nearly all actives have a fitted effect of over 70% in size
Sequence of Nucleoprotein (Lymphocytic choriomeningitis virus (strain Armstrong)) (P09992 whole entry, looked up): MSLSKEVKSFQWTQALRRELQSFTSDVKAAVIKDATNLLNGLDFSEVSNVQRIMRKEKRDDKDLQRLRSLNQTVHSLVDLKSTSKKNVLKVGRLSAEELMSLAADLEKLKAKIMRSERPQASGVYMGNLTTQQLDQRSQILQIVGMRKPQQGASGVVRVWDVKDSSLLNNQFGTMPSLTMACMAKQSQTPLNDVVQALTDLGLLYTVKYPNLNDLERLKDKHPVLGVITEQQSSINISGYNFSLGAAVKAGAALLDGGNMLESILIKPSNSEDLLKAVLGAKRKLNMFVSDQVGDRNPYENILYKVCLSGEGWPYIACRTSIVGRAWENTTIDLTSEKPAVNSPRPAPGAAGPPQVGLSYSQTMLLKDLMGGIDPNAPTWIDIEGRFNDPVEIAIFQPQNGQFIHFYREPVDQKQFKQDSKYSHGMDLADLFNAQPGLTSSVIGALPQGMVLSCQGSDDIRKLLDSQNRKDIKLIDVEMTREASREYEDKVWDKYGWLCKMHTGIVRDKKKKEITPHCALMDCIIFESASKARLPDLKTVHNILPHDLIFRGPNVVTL

[5] = Primary qHTS for Huh7 cytotoxicity: counterscreen for inhibitors of MERS-S pseudotyped particle cell entry (AID 1479147); settings: outcome: dose series up to 57.1 µM unless noted
[6] = Primary qHTS for Vero E6 cytotoxicity: counterscreen for inhibitors of SARS-S pseudo-typed particle cell entry (AID 1479150); settings: outcome: dose series up to 57.1 µM unless noted
[7] = Primary qHTS for inhibitors of MERS-S pseudo-typed particle cell entry (AID 1479149); further: nearly all actives have a fitted effect of over 60% in size
[8] = Cytotoxicity counterscreen for inhibitors of SARS-CoV-2 cell entry (AID 1645845); further: nearly all actives have a fitted effect of over 50% in size
Outline: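 After a 15 min room-temperature ATPLite 1step step, luminescence reflected ATP remaining in HEK293-ACE2 cells exposed to compound for 1 h plus 48 h at 37 C, with percent activity set by cell and no-cell controls.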

[9] = Primary qHTS to identify inhibitors of SARS-CoV-2 cell entry (AID 1645846); settings: activity change, negative = inhibition: at 57.1 µM (top of the series) unless noted; further: nearly all actives have a fitted effect of over 45% in size
Outline: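 Data are normalized to wells receiving SARS-CoV-2-S pseudoparticles and those given bald particles. Entry signal was luciferase luminescence in stable hACE2 Expi293F cells, 48 hr post-infection, after 1 hr compound pretreatment.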

O=[N+]([O-])c1c(Cl)cccc1-c1c[nH]cc1Cl
inactive: Potency [1] | Potency [2] | Potency [3] | Potency [4] | outcome [5] | outcome [6]

O=C(O)/C=C/c1ccccc1
inactive: Potency [1] | Potency [2] | Potency [3] | Potency [4] | outcome [5] inactive [at 114 µM] | Potency [7] | outcome [6] inactive [at 114 µM] | Potency [8]
-30.4% [at 114 µM]: activity change, negative = inhibition [9]
